# According to PubChem BioAssay AID434959 (Broad Institute, 2010):
# Among all 30,000 compounds or so, about 110 (0.37%) were called active. This excerpt belongs to a sample that is enriched for actives. A number with no mark means an inactive call.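 The calls were made as follows: active = delta delta Cp rounded down to an integer at or above 3, about 3 SD of DMSO wells; inactive = the rest.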
# Assay: inhibitors of YB-1 gene expression, primary screen, cell-based, fluorescence (AID 434959);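 also: higher means less YB-1 transcript or more CDIP transcript relative to DMSO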
# Conditions: U2OS, qRT-PCR YB-1 vs CDIP delta delta Cp, 16 h; active compounds read high; zero = DMSO, each unit about twofold
row,SMILES,delta Cp (YB-1 minus CDIP)
1,C/C=C(/C)C(=O)O[C@H]1CC(C)(C)C[C@H]2C3=CCC4[C@@]5(C)CC[C@H](O[C@@H]6O[C@H](C(=O)O)[C@@H](O[C@@H]7O[C@H](CO)[C@H](O)[C@H](O)[C@H]7O[C@@H]7O[C@H](CO)[C@@H](O)[C@H](O)[C@H]7O)[C@H](O)[C@H]6O[C@@H]6O[C@@H](C)[C@H](O)[C@@H](O)[C@H]6O)C(C)(C)C5CC[C@@]4(C)[C@]3(C)[C@@H](OC(C)=O)[C@@H](O)[C@@]12COC(C)=O (stereo not given in full),-0.219
2,COc1ccc(CN(C)C[C@@H]2Oc3c(NC(=O)C4CC4)cccc3C(=O)N([C@@H](C)CO)C[C@H]2C)cc1,-0.213
3,O=C(CCCCCCC(=O)Nc1ccccc1O)N/N=C/c1ccc2c(c1)Cc1ccccc1-2,0.456
4,C[C@H]1CN([C@@H](C)CO)C(=O)c2cc(NC(=O)NC3CCCCC3)ccc2O[C@@H]1CN(C)S(=O)(=O)c1cccs1,0.092
5,CCCN(C)C[C@@H]1OCCCC[C@@H](C)Oc2ccc(NC(=O)CCCN(C)C)cc2C(=O)N([C@H](C)CO)C[C@@H]1C,-0.0474
6,Cc1ccc(S(=O)(=O)Nc2cccc3c2O[C@@H](CN(C)S(=O)(=O)c2c(C)noc2C)[C@@H](C)CN([C@H](C)CO)C3=O)cc1,-0.382
7,C[C@H](CO)N1C[C@H](C)[C@H](CN(C)S(=O)(=O)c2cccc(F)c2)OCc2cnnn2CCCC1=O,0.303
8,C[C@@H]1CN([C@@H](C)CO)C(=O)Cc2cc(NC(=O)Nc3ccccc3)ccc2O[C@@H]1CN(C)S(=O)(=O)c1ccc(F)cc1,-0.00869
9,COc1ccc(CN(C)C[C@H]2Oc3c(NC(=O)C4CC4)cccc3C(=O)N([C@@H](C)CO)C[C@H]2C)cc1,-0.0719
10,O=C(O)CCC(=O)N(Cc1ccccc1)Cc1cn(-c2ccccc2)nc1-c1cccnc1,-0.539
11,C[C@@H]1CN([C@H](C)CO)C(=O)c2cc(NC(=O)Nc3ccc4c(c3)OCO4)ccc2O[C@H]1CN(C)Cc1ccc(-c2ccccc2)cc1,0.369
12,C[C@@H]1CN([C@H](C)CO)C(=O)CCCn2cc(nn2)CO[C@H]1CN(C)S(=O)(=O)c1ccc(Oc2ccccc2)nc1,-0.176
13,O=C(N/N=C/c1cc(F)ccc1O)c1ccccc1O,0.293
14,C[C@H]1CN([C@@H](C)CO)C(=O)Cc2cc(NS(C)(=O)=O)ccc2O[C@@H]1CN(C)S(=O)(=O)c1ccc(Cl)cc1,0.259
15,Cc1noc(C)c1NC(=O)Nc1ccc2c(c1)C(=O)N([C@H](C)CO)C[C@H](C)[C@H](CN(C)Cc1ccncc1)OCCCC[C@@H](C)O2,-0.384
16,C[C@@H]1CN([C@H](C)CO)C(=O)Cc2cc(NS(=O)(=O)c3cccs3)ccc2O[C@H]1CN(C)C(=O)Nc1ccc2c(c1)OCO2,0.417
17,COc1ccc(S(=O)(=O)N(C)C[C@H]2Oc3c(NC(=O)NC4CCCCC4)cccc3C(=O)N([C@@H](C)CO)C[C@@H]2C)cc1,-0.0504
18,C[C@H](CO)N1C[C@H](C)[C@@H](CN(C)Cc2ccc(Cl)c(Cl)c2)Oc2c(NC(=O)C3CCCCC3)cccc2C1=O,-0.923
19,C[C@@H]1CN([C@H](C)CO)C(=O)CCCn2cc(nn2)CO[C@@H]1CN(C)C(=O)Nc1ccc(-c2cccs2)cc1,-0.273
20,COc1ccc(S(=O)(=O)N(C)C[C@H]2Oc3ccc(NC(=O)Nc4c(C)noc4C)cc3CC(=O)N([C@@H](C)CO)C[C@H]2C)cc1,-0.281

row,SMILES,delta Cp (YB-1 minus CDIP)
1,C[C@@H]1CCCCO[C@H](CN(C)C(=O)NC2CCCCC2)[C@@H](C)CN([C@H](C)CO)C(=O)c2cc(NS(C)(=O)=O)ccc2O1,0.322
2,C[C@@H]1CN([C@H](C)CO)C(=O)Cc2cc(NS(=O)(=O)c3ccc(F)cc3)ccc2O[C@@H]1CN(C)S(=O)(=O)c1ccc(F)cc1,-0.0534
3,Cc1noc(C)c1S(=O)(=O)Nc1ccc2c(c1)C(=O)N([C@@H](C)CO)C[C@@H](C)[C@H](CN(C)C(=O)Nc1cccc3ccccc13)O2,0.0124
4,C[C@@H]1CN([C@H](C)CO)C(=O)c2cccc(NC(=O)Nc3ccc4c(c3)OCO4)c2O[C@@H]1CN(C)Cc1ccccc1,-0.407
5,C[C@H]1CN([C@@H](C)CO)C(=O)c2cccc(NC(=O)c3cnccn3)c2O[C@H]1CN(C)S(=O)(=O)c1cn(C)cn1,-0.0985
6,C[C@@H]1CN([C@@H](C)CO)C(=O)CCCn2nncc2CO[C@@H]1CN(C)Cc1ccccc1,0.131
7,O=C(CCCCC(=O)N/N=C/c1ccc(C(F)(F)F)cc1)NO,0.349
8,Cc1noc(C)c1S(=O)(=O)Nc1ccc2c(c1)CC(=O)N([C@@H](C)CO)C[C@H](C)[C@H](CN(C)C(=O)Nc1cccc3ccccc13)O2,-0.29
9,COc1cccc(NC(=O)N(C)C[C@@H]2OCc3cn(nn3)CCCC(=O)N([C@@H](C)CO)C[C@H]2C)c1,0.0991
10,C[C@@H]1CN([C@@H](C)CO)C(=O)CCCn2nncc2CO[C@H]1CN(C)C(=O)Nc1ccc(C(F)(F)F)cc1,-0.177
11,Cc1ccc(/C=N/NC(=O)CCCCCCC(=O)O)o1,-0.127
12,Cc1noc(C)c1NC(=O)N(C)C[C@H]1Oc2c(NS(=O)(=O)c3cccs3)cccc2C(=O)N([C@@H](C)CO)C[C@@H]1C,-0.0216
13,Cc1noc(C)c1NC(=O)Nc1ccc2c(c1)CC(=O)N([C@H](C)CO)C[C@@H](C)[C@@H](CN(C)Cc1ccncc1)O2,-0.309
14,C[C@@H]1CCCCO[C@H](CN(C)Cc2ccccc2)[C@@H](C)CN([C@H](C)CO)C(=O)c2cc(NS(C)(=O)=O)ccc2O1,-0.038
15,C[C@@H]1CCCCO[C@H](CN(C)C(=O)Nc2cccc3ccccc23)[C@@H](C)CN([C@H](C)CO)C(=O)c2cc(NC(=O)Nc3ccc4c(c3)OCO4)ccc2O1,0.427
16,CNC[C@H]1Oc2ccc(NS(=O)(=O)c3ccc(F)cc3)cc2C(=O)N([C@@H](C)CO)C[C@@H]1C,-0.0588
17,COc1cc(CCC(=O)O)oc(=O)c1,0.941
18,[N-]=[N+]=Nc1ccccc1C[C@@]1(C(=O)NCc2ccccc2)N=C(c2ccc(OCCCO)cc2)O[C@@H]1c1ccccc1,-0.629
19,C[C@@H]1CN([C@@H](C)CO)C(=O)Cc2cc(NC(=O)C3CC3)ccc2O[C@@H]1CN(C)S(C)(=O)=O,0.012
20,C[C@H]1CN([C@@H](C)CO)C(=O)CCCn2cc(nn2)CO[C@@H]1CN(C)S(=O)(=O)c1ccc(-n2cccn2)cc1,-0.848

row,SMILES,delta Cp (YB-1 minus CDIP)
1,CN1C(=O)C(Cc2ccccc2)(Cc2ccccc2)c2ccccc21,-0.307
2,COc1ccc(CN(C)C[C@H]2Oc3c(NS(=O)(=O)c4ccccc4)cccc3C(=O)N([C@H](C)CO)C[C@@H]2C)cc1,0.263
3,Cc1ccc(C(=O)c2coc3ccc(O)c(CN(C)C)c23)cc1,0.308
4,C[C@H](CO)N1C[C@H](C)[C@H](CN(C)CC2CCCCC2)Oc2ccc(NC(=O)CCN3CCOCC3)cc2CC1=O,0.315
5,COc1ccc(OC)c(CCCc2cc(OC)ccc2OC)c1,10.3 (active)
6,Cc1ccc(S(=O)(=O)Nc2ccc3c(c2)C(=O)N([C@@H](C)CO)C[C@@H](C)[C@H](CN(C)CC2CC2)O3)cc1,-0.0524
7,Oc1ccc2c(c1)OCC1c3cc4c(cc3OC21)OCO4 (stereo not given),0.271
8,Cc1ccc(S(=O)(=O)N(C)C[C@@H]2OCCCC[C@@H](C)Oc3ccc(NS(=O)(=O)c4ccccc4)cc3C(=O)N([C@H](C)CO)C[C@@H]2C)cc1,-0.0955
9,C[C@H](CO)N1C[C@H](C)[C@H](CN(C)S(=O)(=O)c2ccc(C#N)cc2)Oc2ncc(-c3cccc(F)c3)cc2C1=O,0.397
10,C[C@@H]1CN([C@H](C)CO)C(=O)c2cccc(NS(=O)(=O)c3ccc(F)cc3)c2O[C@@H]1CN(C)C(=O)Nc1ccc(C(F)(F)F)cc1,-0.00681
11,C[C@@H]1CN([C@@H](C)CO)C(=O)c2cc(N(C)C)ccc2O[C@H]1CN(C)Cc1ccc(C(F)(F)F)cc1,-0.101
12,C[C@H](CO)N1C[C@H](C)[C@H](CN(C)CC2CCCCC2)Oc2ccc(NC(=O)CCCCCC(=O)Nc3ccccc3N)cc2CC1=O,-0.217
13,COc1ccc2nc3c(nc2c1)C(=O)c1ccccc1C3=O,0.188
14,C[C@@H]1CN([C@H](C)CO)C(=O)Cc2cc(N(C)C)ccc2O[C@H]1CN(C)C(=O)NC1CCCCC1,-0.109
15,COC(=O)C1=C(C)NC2=C(C(=O)CC(C)(C)C2)C1c1ccncc1 (stereo not given),-0.233
16,COc1ccc(S(=O)(=O)Nc2ccc3c(c2)CC(=O)N([C@H](C)CO)C[C@@H](C)[C@@H](CN(C)S(=O)(=O)c2ccc(F)cc2)O3)cc1,0.215
17,C[C@H]1CN([C@@H](C)CO)C(=O)CCCn2cc(nn2)CO[C@H]1CN(C)C(=O)Nc1ccc(F)cc1,-0.241
18,C[C@H](CO)N1C[C@H](C)[C@H](CN(C)S(=O)(=O)c2ccccc2)Oc2c(NC(=O)CCCCCC(=O)Nc3ccccc3N)cccc2C1=O,0.187
19,C[C@H]1CN([C@@H](C)CO)C(=O)c2cc(NC(=O)Cc3cn(C)c4ccccc34)ccc2O[C@H]1CN(C)CC1CCCCC1,-0.873
20,C[C@H]1CN([C@@H](C)CO)C(=O)Cc2cc(NC(=O)C3CC3)ccc2O[C@H]1CN(C)S(=O)(=O)c1ccc(Cl)cc1,0.415
